{"source": "PubChem BioAssay (EPA / NIEHS)", "key": {"[1]": {"target": "rat CYP2C11, Cyp2c11 (gene 29277) (UniProt P08683)", "sequence (P08683 whole entry, looked up)": "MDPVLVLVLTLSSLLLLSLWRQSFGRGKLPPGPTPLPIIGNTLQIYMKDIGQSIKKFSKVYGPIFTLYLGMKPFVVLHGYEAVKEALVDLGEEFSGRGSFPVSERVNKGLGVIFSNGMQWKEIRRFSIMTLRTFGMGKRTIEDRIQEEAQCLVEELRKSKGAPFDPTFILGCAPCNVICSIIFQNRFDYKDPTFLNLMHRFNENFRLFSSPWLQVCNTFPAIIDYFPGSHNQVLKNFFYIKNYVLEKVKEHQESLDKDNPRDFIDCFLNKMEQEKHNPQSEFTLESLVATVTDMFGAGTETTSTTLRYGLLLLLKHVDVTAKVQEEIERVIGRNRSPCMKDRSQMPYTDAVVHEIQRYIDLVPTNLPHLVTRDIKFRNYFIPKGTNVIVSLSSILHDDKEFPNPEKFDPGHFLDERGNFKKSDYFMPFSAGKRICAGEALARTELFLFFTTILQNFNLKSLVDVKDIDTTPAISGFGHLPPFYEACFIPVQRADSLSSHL", "assay": "NVS_ADME_rCYP2C11: NovaScreen (NVS) CYP450-related Enzyme Activity (ADME) Assay for rat CYP2C11 (AID 2283118)", "method_in_brief": "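Screened first at 10 uM in duplicate, hits followed by concentration-response. Recombinant rat enzyme activity monitored by fluorescence 0.33 h post-dosing, normalised to acetonitrile negative control.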"}, "[2]": {"target": "human Aurora Kinase A - serine/threonine-protein Kinase 6 (AurA), AURKA (gene 6790) (UniProt O14965)", "sequence (O14965 whole entry, looked up)": "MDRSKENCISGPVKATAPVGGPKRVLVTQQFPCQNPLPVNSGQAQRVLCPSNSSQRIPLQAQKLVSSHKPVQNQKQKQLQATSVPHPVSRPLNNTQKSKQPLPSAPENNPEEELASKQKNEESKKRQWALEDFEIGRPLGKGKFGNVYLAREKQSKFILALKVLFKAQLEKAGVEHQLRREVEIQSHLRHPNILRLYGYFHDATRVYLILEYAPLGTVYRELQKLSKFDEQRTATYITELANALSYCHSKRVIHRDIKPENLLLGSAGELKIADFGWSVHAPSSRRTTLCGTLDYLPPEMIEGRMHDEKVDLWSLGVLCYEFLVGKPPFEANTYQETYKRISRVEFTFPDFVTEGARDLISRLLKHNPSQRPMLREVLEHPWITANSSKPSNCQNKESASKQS", "assay": "NVS_ENZ_hAurA: NovaScreen (NVS) Enzymatic Assay for human Aurora Kinase A - serine/threonine-protein Kinase 6 (AurA) (AID 2283142)", "method_in_brief": "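Recombinant human AurA activity read by fluorescence after mobility-shift separation of product from substrate; 1 hour incubation. Chemicals first run in duplicate at 25 uM, then concentration series to 50 uM if over threshold; fitted relative to DMSO.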"}, "[3]": {"target": "human Caspase 8 (CASP8), CASP8 (gene 841) (UniProt Q14790)", "sequence (Q14790 whole entry, looked up)": "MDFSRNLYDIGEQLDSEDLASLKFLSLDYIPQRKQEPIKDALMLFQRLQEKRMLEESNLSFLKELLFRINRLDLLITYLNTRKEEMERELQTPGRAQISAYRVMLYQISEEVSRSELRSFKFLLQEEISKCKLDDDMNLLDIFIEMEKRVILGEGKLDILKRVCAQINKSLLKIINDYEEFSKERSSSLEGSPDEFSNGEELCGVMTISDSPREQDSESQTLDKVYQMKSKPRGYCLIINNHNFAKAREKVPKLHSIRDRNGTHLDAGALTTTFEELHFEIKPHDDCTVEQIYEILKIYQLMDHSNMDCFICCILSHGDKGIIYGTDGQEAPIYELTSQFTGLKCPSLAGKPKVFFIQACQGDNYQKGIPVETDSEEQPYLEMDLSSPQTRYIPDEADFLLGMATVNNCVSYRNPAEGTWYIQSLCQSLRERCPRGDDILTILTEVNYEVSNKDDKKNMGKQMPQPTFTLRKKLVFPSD", "assay": "NVS_ENZ_hCASP8: NovaScreen (NVS) Enzymatic Assay for human Caspase 8 (CASP8) (AID 2283146)", "method_in_brief": "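The primary screen tested compounds in duplicate at a single 25 uM concentration, with actives followed up in concentration series. Activity of recombinant (E. coli) protease was measured by fluorescence 1 h post-dose, as signal loss against DMSO.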"}, "[4]": {"target": "human Beta-secretase (BACE), BACE1 (gene 23621) (UniProt P56817)", "sequence (P56817 whole entry, looked up)": "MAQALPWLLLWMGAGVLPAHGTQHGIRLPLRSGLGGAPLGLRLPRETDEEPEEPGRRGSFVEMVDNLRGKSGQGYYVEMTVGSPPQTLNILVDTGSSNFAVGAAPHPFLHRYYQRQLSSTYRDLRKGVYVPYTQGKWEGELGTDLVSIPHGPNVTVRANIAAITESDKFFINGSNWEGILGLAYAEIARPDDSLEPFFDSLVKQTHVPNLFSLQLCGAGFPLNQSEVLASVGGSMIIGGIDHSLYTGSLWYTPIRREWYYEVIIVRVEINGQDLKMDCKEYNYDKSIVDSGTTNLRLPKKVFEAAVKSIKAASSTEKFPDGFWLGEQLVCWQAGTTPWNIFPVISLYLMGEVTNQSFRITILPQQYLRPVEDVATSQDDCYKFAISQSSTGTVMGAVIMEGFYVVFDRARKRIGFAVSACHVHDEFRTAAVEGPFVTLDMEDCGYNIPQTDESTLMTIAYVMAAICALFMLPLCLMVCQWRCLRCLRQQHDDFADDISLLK", "assay": "NVS_ENZ_hBACE: NovaScreen (NVS) Enzymatic Assay for human Beta-secretase (BACE) (AID 2283140);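 also: hits are inhibitors that reduce fluorescent substrate signal versus DMSO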", "method_in_brief": "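Enzyme from SF9 cells was incubated 1 hour with compound and fluorogenic substrate, activity read by fluorescence. Single-concentration duplicates at 25 uM preceded concentration-response follow-up; fitting relative to DMSO baseline.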"}, "[5]": {"target": "rat CYP2A2, Cyp2a2 (gene 24895) (UniProt P15149)", "sequence (P15149 whole entry, looked up)": "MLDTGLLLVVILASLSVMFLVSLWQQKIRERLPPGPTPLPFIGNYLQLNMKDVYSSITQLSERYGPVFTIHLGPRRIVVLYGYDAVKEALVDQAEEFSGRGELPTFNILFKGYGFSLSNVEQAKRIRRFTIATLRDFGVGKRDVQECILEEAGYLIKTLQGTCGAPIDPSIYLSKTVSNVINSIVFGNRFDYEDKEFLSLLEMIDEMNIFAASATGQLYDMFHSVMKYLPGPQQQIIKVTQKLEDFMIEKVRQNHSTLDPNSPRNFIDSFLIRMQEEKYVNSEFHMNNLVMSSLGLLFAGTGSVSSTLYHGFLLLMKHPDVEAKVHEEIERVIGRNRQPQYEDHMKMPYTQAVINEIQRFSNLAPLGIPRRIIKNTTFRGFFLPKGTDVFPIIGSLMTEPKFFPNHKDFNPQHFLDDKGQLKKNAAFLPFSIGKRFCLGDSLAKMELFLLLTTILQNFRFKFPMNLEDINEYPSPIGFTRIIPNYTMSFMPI", "assay": "NVS_ADME_rCYP2A2: NovaScreen (NVS) CYP450-related Enzyme Activity (ADME) Assay for rat CYP2A2 (AID 2283116)", "method_in_brief": "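Compounds first tested in duplicate at 10 uM, then in singleton concentration series up to 20 uM when over threshold. Activity of the recombinant enzyme read by fluorescence at 0.2 h, normalised to acetonitrile vehicle.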"}, "[6]": {"system": "rat CYP3A1, gene 25642", "assay": "NVS_ADME_rCYP3A1: NovaScreen (NVS) CYP450-related Enzyme Activity (ADME) Assay for rat CYP3A1 (AID 2283126)", "method_in_brief": "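Compounds went first at 10 uM duplicate, then to series with 20 uM maximum. Fluorescence from substrate turnover by the recombinant enzyme was measured 0.5 h post-dosing, inhibition scored against acetonitrile vehicle.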"}, "[7]": {"target": "human Acetylcholinesterase (AChE), ACHE (gene 43) (UniProt P22303)", "sequence (P22303 whole entry, looked up)": "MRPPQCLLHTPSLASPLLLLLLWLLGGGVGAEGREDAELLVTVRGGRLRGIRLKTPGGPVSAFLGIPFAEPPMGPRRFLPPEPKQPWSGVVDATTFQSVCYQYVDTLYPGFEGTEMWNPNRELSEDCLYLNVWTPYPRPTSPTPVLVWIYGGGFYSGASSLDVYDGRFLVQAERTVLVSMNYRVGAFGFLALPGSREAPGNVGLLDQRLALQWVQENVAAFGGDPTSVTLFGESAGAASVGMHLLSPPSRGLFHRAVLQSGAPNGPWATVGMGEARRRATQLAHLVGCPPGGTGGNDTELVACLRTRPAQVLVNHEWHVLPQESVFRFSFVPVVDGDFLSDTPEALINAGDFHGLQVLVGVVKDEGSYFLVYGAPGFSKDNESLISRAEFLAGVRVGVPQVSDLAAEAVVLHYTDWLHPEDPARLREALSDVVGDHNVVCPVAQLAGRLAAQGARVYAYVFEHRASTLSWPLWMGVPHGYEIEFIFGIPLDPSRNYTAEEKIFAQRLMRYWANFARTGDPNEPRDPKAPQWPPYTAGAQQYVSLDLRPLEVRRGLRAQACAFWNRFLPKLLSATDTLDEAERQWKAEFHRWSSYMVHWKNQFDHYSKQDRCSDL", "assay": "NVS_ENZ_hAChE: NovaScreen (NVS) Enzymatic Assay for human Acetylcholinesterase (AChE) (AID 2283129)", "method_in_brief": "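Actives from a duplicate single-point screen (25 uM) were followed up in concentration series. Enzyme activity read by absorbance (colorimetric) 0.33 hour after dosing, cell-free, normalized to DMSO, with loss of signal scored.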"}, "[8]": {"target": "rat CYP2C13, Cyp2c13 (gene 171521) (UniProt P20814)", "sequence (P20814 whole entry, looked up)": "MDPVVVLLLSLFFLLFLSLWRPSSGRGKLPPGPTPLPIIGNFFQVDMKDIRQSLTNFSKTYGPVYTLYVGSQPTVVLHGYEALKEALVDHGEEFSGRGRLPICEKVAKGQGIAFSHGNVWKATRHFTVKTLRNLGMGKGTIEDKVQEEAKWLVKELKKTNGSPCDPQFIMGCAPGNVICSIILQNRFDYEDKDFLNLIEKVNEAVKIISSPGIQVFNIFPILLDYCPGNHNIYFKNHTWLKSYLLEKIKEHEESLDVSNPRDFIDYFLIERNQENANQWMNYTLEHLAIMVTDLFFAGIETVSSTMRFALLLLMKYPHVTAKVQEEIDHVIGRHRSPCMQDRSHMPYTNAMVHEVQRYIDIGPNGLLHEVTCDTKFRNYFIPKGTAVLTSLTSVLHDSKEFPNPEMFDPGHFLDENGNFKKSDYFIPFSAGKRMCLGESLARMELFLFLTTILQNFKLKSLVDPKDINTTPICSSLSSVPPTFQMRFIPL", "assay": "NVS_ADME_rCYP2C13: NovaScreen (NVS) CYP450-related Enzyme Activity (ADME) Assay for rat CYP2C13 (AID 2283121)", "method_in_brief": "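Inhibition is read as decreased fluorescent product formation, referenced to acetonitrile vehicle. Cell-free recombinant rat Cyp2c13 reaction ran 0.75 hour; compounds first at 10 uM in duplicate, then concentration series for actives.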"}, "[9]": {"target": "Caspase-1 (Homo sapiens) (UniProt P29466)", "assay": "NVS_ENZ_hCASP1: NovaScreen (NVS) Enzymatic Assay for human Caspase 1 (CASP1) (AID 2283132)", "method_in_brief": "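Compounds were first tested in duplicate at 25 uM, with follow-up concentration series up to 50 uM. The bacterially expressed enzyme was read by fluorescence at 1 h post-dosing. Signal loss versus DMSO baseline indicates reduced enzyme activity.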"}, "[10]": {"target": "human Caspase 2 (CASP2), CASP2 (gene 835) (UniProt P42575)", "sequence (P42575 whole entry, looked up)": "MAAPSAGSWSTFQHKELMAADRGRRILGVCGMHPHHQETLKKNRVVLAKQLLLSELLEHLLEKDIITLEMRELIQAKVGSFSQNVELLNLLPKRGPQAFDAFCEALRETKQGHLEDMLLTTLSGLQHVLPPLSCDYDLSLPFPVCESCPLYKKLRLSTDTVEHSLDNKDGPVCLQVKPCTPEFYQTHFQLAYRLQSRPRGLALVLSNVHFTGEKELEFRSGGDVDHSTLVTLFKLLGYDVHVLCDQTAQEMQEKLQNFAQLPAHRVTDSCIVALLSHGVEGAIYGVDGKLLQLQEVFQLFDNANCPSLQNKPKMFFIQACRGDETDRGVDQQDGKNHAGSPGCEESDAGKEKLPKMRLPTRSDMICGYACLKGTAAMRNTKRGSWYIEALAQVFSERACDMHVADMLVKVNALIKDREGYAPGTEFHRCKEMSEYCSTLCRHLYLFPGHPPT", "assay": "NVS_ENZ_hCASP2: NovaScreen (NVS) Enzymatic Assay for human Caspase 2 (CASP2) (AID 2283135)", "method_in_brief": "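Single-point duplicate testing at 25 uM preceded concentration series topping at 50 uM. Activity of the recombinant E. coli-derived protease was followed by fluorescent substrate cleavage 1 h post-dosing, relative to DMSO.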"}, "[11]": {"target": "human Acid Phosphatase 1 (ACP1), ACP1 (gene 52) (UniProt P24666)", "assay": "NVS_ENZ_hACP1: NovaScreen (NVS) Enzymatic Assay for human Acid Phosphatase 1 (ACP1) (AID 2283136)", "method_in_brief": "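Cell-free fluorescence read-out of phosphatase activity, substrate and product separated by mobility shift, taken 1.5 h after compound addition; protein produced in Sf9. Single 25 uM duplicate screen, followed by concentration series for actives, scored as signal loss relative to DMSO.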"}, "[12]": {"target": "human Caspase 5 (CASP5), CASP5 (gene 838) (UniProt P51878)", "sequence (P51878 whole entry, looked up)": "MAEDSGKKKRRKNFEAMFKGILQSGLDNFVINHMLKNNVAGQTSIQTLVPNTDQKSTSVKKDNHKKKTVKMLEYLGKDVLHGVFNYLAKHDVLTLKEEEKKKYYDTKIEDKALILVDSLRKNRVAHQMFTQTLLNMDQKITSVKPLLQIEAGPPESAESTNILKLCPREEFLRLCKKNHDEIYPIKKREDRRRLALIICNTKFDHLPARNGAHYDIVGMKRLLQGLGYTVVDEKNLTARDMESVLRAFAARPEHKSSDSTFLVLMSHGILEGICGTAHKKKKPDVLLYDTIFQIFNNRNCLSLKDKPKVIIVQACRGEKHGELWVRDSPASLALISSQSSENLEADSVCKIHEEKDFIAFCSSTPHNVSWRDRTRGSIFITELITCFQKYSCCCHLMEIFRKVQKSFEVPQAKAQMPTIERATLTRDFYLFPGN", "assay": "NVS_ENZ_hCASP5: NovaScreen (NVS) Enzymatic Assay for human Caspase 5 (CASP5) (AID 2283137)", "method_in_brief": "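Loss of fluorescent signal versus DMSO scored for E. coli-derived human CASP5 cleaving a fluorescent substrate, 2 h post-dosing; compounds first tested at 25 uM in duplicate, hits rerun in concentration series with 50 uM top concentration.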"}, "[13]": {"target": "human AKT serine/threonine Kinase 2 (AKT2), AKT2 (gene 208) (UniProt P31751)", "sequence (P31751 whole entry, looked up)": "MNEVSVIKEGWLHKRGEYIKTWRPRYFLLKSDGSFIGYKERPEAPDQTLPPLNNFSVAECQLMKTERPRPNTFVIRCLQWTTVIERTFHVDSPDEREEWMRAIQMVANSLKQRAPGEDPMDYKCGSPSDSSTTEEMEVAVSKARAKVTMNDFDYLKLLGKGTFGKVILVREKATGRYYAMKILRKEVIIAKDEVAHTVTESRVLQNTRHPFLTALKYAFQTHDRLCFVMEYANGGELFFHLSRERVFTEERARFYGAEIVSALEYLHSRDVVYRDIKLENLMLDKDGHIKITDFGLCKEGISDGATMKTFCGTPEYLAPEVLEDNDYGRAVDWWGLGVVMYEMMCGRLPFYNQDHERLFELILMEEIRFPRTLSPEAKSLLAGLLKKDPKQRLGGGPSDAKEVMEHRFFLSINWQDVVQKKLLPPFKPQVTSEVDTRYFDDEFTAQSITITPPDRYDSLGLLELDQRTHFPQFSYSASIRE", "assay": "NVS_ENZ_hAKT2: NovaScreen (NVS) Enzymatic Assay for human AKT serine/threonine Kinase 2 (AKT2) (AID 2283141)", "method_in_brief": "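Cell-free fluorescence/electrophoretic mobility shift readout of recombinant human AKT2 activity, 1 h after chemical dosing. Duplicate primary screen at 25 uM, then singleton concentration-response up to 50 uM; loss of signal versus DMSO baseline.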"}, "[14]": {"target": "human Caspase 4 (CASP4), CASP4 (gene 837) (UniProt P49662)", "assay": "NVS_ENZ_hCASP4: NovaScreen (NVS) Enzymatic Assay for human Caspase 4 (CASP4) (AID 2283143)", "method_in_brief": "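Compounds were first tested in duplicate at 25 uM, and hits were titrated singly to a 50 uM maximum. Recombinant protease from E. coli was read by fluorescence 2 h post-dose, and activity loss was fitted against the DMSO baseline.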"}}, "note": "Values joined by “and” are separate entries in the source; they are usually repeats but may differ in a detail not shown here. Identical values can stand only once. Results filed as inconclusive are left out. Active and inactive are the calls of the source. The calls were made as follows: active = hit-call score of the fitted dose curve at least 0.9, where 1 is the maximum; inconclusive = response in the unintended direction; inactive = score below 0.9."}
{"smiles": "Fc1ccc(Oc2ccnc3cc(Cl)cc(Cl)c23)cc1", "values": [{"measurement": "AC50", "setting": "[1]", "value": "15.6 µM (active)"}, {"measurement": "outcome", "setting": "[2]", "value": "inactive"}, {"measurement": "outcome", "setting": "[3]", "value": "inactive"}]}
{"smiles": "COC(=O)C(C)Oc1ccc(Oc2ccc(Cl)cc2Cl)cc1", "note": "(stereo not drawn)", "values": [{"measurement": "AC50", "setting": "[4]", "value": "5.69 µM (active) and 16.3 µM (active) and 5.37 µM (active)"}]}
{"smiles": "CCCCNC(=O)OCC#CI", "values": [{"measurement": "AC50", "setting": "[5]", "value": "5.3 µM (active) and 5.4 µM (active)"}, {"measurement": "AC50", "setting": "[6]", "value": "1.46 µM (active) and 4.29 µM (active)"}]}
{"smiles": "COP(=S)(OC)Oc1nc(Cl)c(Cl)cc1Cl", "values": [{"measurement": "outcome", "setting": "[6]", "value": "inactive"}, {"measurement": "outcome", "setting": "[7]", "value": "inactive"}]}
{"smiles": "COC(=O)N(OC)c1ccccc1COc1ccn(-c2ccc(Cl)cc2)n1", "values": [{"measurement": "AC50", "setting": "[1]", "value": "0.809 µM (active)"}, {"measurement": "AC50", "setting": "[6]", "value": "1.29 µM (active)"}, {"measurement": "AC50", "setting": "[4]", "value": "11.6 µM (active)"}]}
{"smiles": "CNC(=S)S", "values": [{"measurement": "outcome", "setting": "[8]", "value": "inactive"}, {"measurement": "outcome", "setting": "[6]", "value": "inactive"}, {"measurement": "AC50", "setting": "[7]", "value": "39.9 µM (active)"}, {"measurement": "outcome", "setting": "[9]", "value": "inactive"}, {"measurement": "outcome", "setting": "[10]", "value": "inactive"}, {"measurement": "AC50", "setting": "[11]", "value": "9.04 µM (active)"}, {"measurement": "outcome", "setting": "[12]", "value": "inactive"}, {"measurement": "outcome", "setting": "[4]", "value": "inactive"}, {"measurement": "outcome", "setting": "[13]", "value": "inactive"}, {"measurement": "outcome", "setting": "[2]", "value": "inactive"}, {"measurement": "outcome", "setting": "[14]", "value": "inactive"}, {"measurement": "outcome", "setting": "[3]", "value": "inactive"}]}
